Most compounds without a hit are left out; they make up all but 2.6% or so of the library.
TLR9-MyD88 block – blocks human TLR9 binding to MyD88; CHO BLA complementation TLR9-MyD88, CCF4 FRET ratio; actives 0.21% (n = 340,000); Q9NR96+Q99836; inhibition, % at 4.98 µM;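 active = inhibition above the mean over all tested compounds plus 3 SD, cut at about 21% in these data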;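 also: 0% = DMSO only wells and 100% = clavulanate BLA inhibitor control wells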
TLR4-MyD88 BLA – TLR4-MyD88 interaction inhibition in cells; inhibition, % at 8.4 µM; actives 0.18% (n = 200,000); AID 861; HeLa CL3-4 TLR4/MyD88 BLA complementation, FRET ratio; O00206+Q99836; in the data active = inhibition above about 25%;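 also: 0% = vehicle and 100% = reference inhibitor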
PRMT1 inh – blocks human protein arginine methyltransferase 1; Q99873; recombinant PRMT1, activity-based probe fluorescence polarization; inhibition, % at 2.79 µM; actives 1.3% (n = 370,000); AID 652257;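 active = inhibition above about 21% made by adding two undisclosed values, limit read from the data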
NOD2 RIPK2 PPI – inhibitors of human NOD2-RIPK2 interaction; CHO BLA complementation NOD2-RIPK2, CCF4 ratio; inhibition, % at 4.98 µM; actives 0.38% (n = 360,000); AID 624267; in the data active = inhibition above about 21%;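 also: 0% = vehicle only and 100% = reference blocker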
Granule exo inh – blocks lytic granule exocytosis. inhibition, % at 10 µM. actives 0.66% (n = 360,000). TALL-104 LAMP-1 surface exposure, flow cytometry; cells stimulated with thapsigargin and PMA;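 active = inhibition above about 55%, limit read from the data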
ABHD5-PLIN5 inh – ABHD5-PLIN5 protein interaction inhibition | Split G. princeps luciferase complementation, luminescence, 4 h | inhibition, % at 4 µM | actives 0.78% (n = 360,000);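 active = inhibition above the mean inhibition across every tested compound plus 3 SD, cut at about 22% in these data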;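 also: 0% = DMSO only wells and the 100% control is not disclosed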
* = called active by the depositor; x = not tested or not shown.

SMILES | TLR9-MyD88 block | TLR4-MyD88 BLA | PRMT1 inh | NOD2 RIPK2 PPI | Granule exo inh | ABHD5-PLIN5 inh
O=C(c1ccc(Br)cn1)N1CCC(Oc2cccnc2)CC1 | x | x | -4.3 | x | x | x
O=C1NCCCc2c1oc1cc(Br)c(O)c(Br)c21 | -2.4 | -3.2 | 5.8 | -7.5 | -2.4 | -6.6
NC(=O)c1ncn([C@@H]2O[C@H](C(=O)N[C@H](Cc3c[nH]c4ccccc34)C(=O)N3CCN(C(=O)N4CCOCC4)CC3)[C@@H](O)[C@H]2O)n1 | x | x | 1.5 | x | x | x
Cc1cc(C(=O)OCC(=O)NC2CCS(=O)(=O)C2)c2ccccc2n1 (configuration not stated) | 4.6 | 13.2 | -1.0 | -5.5 | 13.7 | -0.6
COCc1cc(N2CCNC[C@H]2C)ccc1N1CCS(=O)(=O)CC1 | x | x | -2.1 | x | x | x
O=C(O)/C(=C\c1ccco1)NC(=O)c1ccc(Br)o1 | -1.4 | x | 10.5 | -1.3 | -0.4 | 7.5
O=C(N/N=C/c1ccccn1)c1sc2ccccc2c1Cl | 12.6 | x | -0.6 | -6.6 | 60.2* | 5.1
CCOc1ccccc1N(C(=O)c1snc(C(N)=O)c1N)C(C(=O)NC1CCCC1)c1cccs1 (configuration not stated) | -3.6 | x | 2.5 | 0.5 | 74.4* | -3.1
COc1ccccc1NC(=S)OCCN1CCCC12CCC(c1ccccc1)CC2 (configuration not stated) | x | x | 21.7* | x | x | x
Cc1ccc(S(=O)(=O)NNC(=S)NC(=O)c2ccc([N+](=O)[O-])cc2)cc1 | -3.7 | 1.1 | 8.2 | -3.8 | -0.3 | -4.3
CCOC(=O)C1=CCN(S(=O)(=O)c2ccccc2Br)C1c1ccc(Cl)cc1 (configuration not stated) | x | x | -5.8 | x | x | x
S=c1[nH]nc(-c2ccc3ccccc3n2)n1-c1ccc2ncccc2c1 | -1.2 | -0.3 | 21.4* | 5.7 | 1.5 | -3.0
O=C(O)/C(=C\c1ccc(Cl)c([N+](=O)[O-])c1)c1ccc(S(=O)(=O)N2CCCC2)s1 | -5.6 | x | 22.6* | -11.6 | 5.4 | -13.1
O=C(NNc1ccc(Cl)cc1)c1c(F)cccc1Cl | -10.9 | x | 3.8 | -16.0 | -2.1 | 0.8
CCn1ccc(C(=O)NC2=NCCS2)n1 | 4.2 | -6.4 | 24.0* | -4.4 | -7.7 | -23.2
CCOC(=O)c1sc2nc(CC(=O)OC)nc(NCc3ccco3)c2c1C | -6.5 | 0.7 | 22.2* | 2.3 | 0.4 | 12.9
COC(=O)c1ccc(Cn2nnc3c(=O)[nH]c(C4CCN(S(=O)(=O)c5ccc(F)cc5)CC4)nc32)cc1 | -6.8 | x | -3.2 | 6.2 | 7.0 | 6.9
O=S1(=O)N[C@@H](Cc2ccccc2)COc2cc(N3CCCCC3)ccc21 | x | x | 0.1 | x | x | x
Nc1[nH]n(-c2ccccc2)c(=O)c1N=Nc1ccc2ncsc2c1 | 5.0 | x | 23.5* | 4.0 | -1.7 | 2.9
Cc1cc(N2CCN(CC(C)(C)O)C[C@@H]2C)ccc1N1CCN(CC(C)(C)O)[C@@H](C)C1 | x | x | -0.6 | x | x | x
O=C(OCC#CCSc1nnc(-c2cccc3ccccc23)o1)c1cc(F)c(F)c(F)c1 | x | x | -2.2 | x | x | x
CCOC(=O)c1ccc(NC(=O)COc2ccccc2CNCCc2ccccc2)cc1 | -8.4 | -3.2 | -1.3 | 7.8 | 69.4* | 11.2
Cc1nc2ccc(S(=O)(=O)N(C)CC(=O)NCc3ccc4c(c3)OCO4)cc2s1 | 14.3 | 7.2 | 2.0 | -3.0 | -3.7 | 3.8
O=C(Nc1ccc2oc(-c3cccnc3)nc2c1)c1ccc(Br)o1 | -6.2 | -5.6 | 12.2 | 4.0 | 0.5 | -2.2
Cc1nc2ccccn2c1C(=O)N=Nc1c(O)n(CCC(C)C)c2ccccc12 | -3.0 | -6.8 | 2.7 | 3.0 | 70.7* | -3.7
SMILES | TLR9-MyD88 block | TLR4-MyD88 BLA | PRMT1 inh | NOD2 RIPK2 PPI | Granule exo inh | ABHD5-PLIN5 inh
COc1ccc2cc(-c3[nH]ncc3CN3C[C@@H]4CCC[C@H]3C4)ccc2c1 | 4.4 | 1.8 | -3.6 | -1.6 | 14.9 | 22.8*
Nc1ccc2c(c1)-c1ccccc1S(=O)(=O)N2 | -8.9 | 4.2 | 22.2* | 9.1 | -1.3 | -5.2
CCCCOc1ccc(/C=C2/Sc3ccccc3C2=O)cc1 | 9.3 | -4.0 | -1.2 | -0.2 | 5.4 | 0.8
C[C@H](O)[C@@H]1CN2CCc3c([nH]c4c(-c5ccccc5)cccc34)[C@@H]2C[C@@H]1N(C)C(=O)NC1CCCCC1 | x | x | -2.5 | x | x | x
C[C@H](O)[C@@H]1C(=O)N2CCc3c([nH]c4c(-c5ccccc5)cccc34)[C@@H]2C[C@@H]1N(C)C(=O)c1ccco1 | x | x | 2.3 | x | x | x
C(C#CCCCCCCCCC[n+]1ccccc1)#CCCCCCCCCC[n+]1ccccc1 | -6.3 | x | -0.9 | 1.2 | -4.4 | 32.8*
O=C1NCCCC2c3c(cc(Br)c(O)c3Br)OC12N1CCCCC1 (configuration not stated) | -10.4 | 6.4 | 79.0* | 0.2 | -1.2 | 7.0
COC(=O)/C(=C/Nc1ccc(O)cc1)[N+](=O)[O-] | -8.1 | -3.0 | 47.5* | -2.9 | 0.7 | -25.5
O=C1/C(=C/C=C/c2ccco2)SC(=S)N1NS(=O)(=O)c1ccccc1 | -3.0 | x | 53.0* | -7.7 | -5.4 | 6.7
CC(=O)Oc1cccc(/C=C2\Sc3ccccc3C2=O)c1 | -10.1 | x | 8.3 | -1.6 | -8.6 | 22.0*
O=C(C[C@H]1C[C@H](C(=O)N2CCOCC2)[C@@]2(CCC3CCCC3)c3[nH]c4cc(-c5ccco5)ccc4c3CCN2C1=O)NCc1ccco1 | -2.9 | x | 21.7* | -2.2 | -0.6 | 4.0
O=C(OCC#CCSc1nnc(-c2cccc3ncccc23)o1)c1ccc(F)cc1 | x | x | 3.4 | x | x | x
CCN=C1S/C(=C/c2cc(C)n(-c3ccc(Cl)cc3F)c2C)C(=O)N1CC | x | x | 2.0 | x | x | x

Screening results from PubChem.
